# Source: the supplement of paper PMC10338343
# ± gives the standard deviation.
# System: MILI (PIWIL2) piRISC loaded with piRNA #1 (26 nt)
# Assay: pre-steady-state target cleavage rate (min^-1); guide: piRNA #1 5'p-UGAGGUAGUAGGUUGUAUAGUAUCCA; MIWI and MILI are mouse PIWI proteins and EfPiwi is from a freshwater sponge; tags in brackets are library labels; higher = faster piRNA-guided slicing of the target
# Conditions: auxiliary factor: 500 nM mouse GTSF1
# How it was run: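 A burst-and-steady-state fit was used to obtain the pre-steady-state cleavage rate. The input data were sequencing reads of uncleaved targets, normalised to depth and to weakly complementary targets, from a […] transcribed, DNA-blocked target RNA library mixed with 1 nM active affinity-purified piRISC holding one synthetic guide, with or without 500 nM GTSF1 partner protein, in HEPES–potassium acetate buffer at 33 °C for 0–8 or 0–960 min. Three trials were pooled and k3 was capped at 0.0001 min^-1.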
# 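Note: 1 nM active piRISC with 0.1 nM target library at 33 °C single turnover.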
row,Sequence,pre-steady-state target cleavage rate
1,GGAGACCUAACUAUACAACCUACUACCUGA,0.108 ± 0.03
2,GGAGACCUAUGAUAUGUACGUACUACCUGA,< 0.0001
3,GGAGACCUAUGAUUACAACGUACUACCACA,0.00319 ± 0.0028
4,GGAGACCUAACUAUACAACGUACUUCCUCA,0.0215 ± 0.0078
5,GGAGACCUAUGAUAUCAAACUACUACCUCA,0.00495 ± 0.0026
6,GGAGACCUAUCUAUACAACCUACUACGUGA,0.0608 ± 0.013
7,GGAGACCUUACUAAACAACGUACUACCUCA,0.015 ± 0.0024
8,GGAGUGGAAACUAUUCAACCUACUACCUCA,0.192 ± 0.017
9,GGAGACCUUACAAUACAACCUUCUACCUCA,0.00687 ± 0.0029
10,GGAGACCUAUCUUUACAACCUACUACCACA,0.105 ± 0.016
11,GGAGACCUUUCUAUACAACGUACUACCUCA,0.013 ± 0.003
12,GGAGACCUAUCUAUACAACCUACUACCUGCA,0.103 ± 0.014
13,GGAGACCAUACUAUACAUCCUUCUACCUCA,0.042 ± 0.0097
14,GGAGACCAUACUAUAAACCUACUACCUCA,0.0199 ± 0.0046
15,GGAGACCUAUGAAUACAACCUACUUACCUCA,0.00968 ± 0.0023
16,GGAGACCUAUCUAUACAAGCAACUACCUCA,0.00953 ± 0.0029
17,GGAGACCUAUCUAUUCAACCUAGUACCUCA,0.00955 ± 0.0033
18,GGAGACCUUAGUAUACAACCUACUACCACA,0.101 ± 0.013
19,GGAGAGGAUACUAUACAAGCUACUACCACA,0.243 ± 0.019
20,GGAGACCUAAGUAUACAACCUACUACCUGA,0.0424 ± 0.0093

row,Sequence,pre-steady-state target cleavage rate
1,GGAGACCUAACUAUACAACCUACAUGCUCA,0.0479 ± 0.022
2,GGAGACCAUACUAUACAACGAUGAUGGAGA [g12:g23:cont:t1A],< 0.0001
3,GGAGACCUAUCUAUACAACCUACUACCCA,0.098 ± 0.019
4,GGAGACCUAUGUAUACAUGGAUGAUGGAGA [g14:g19:cont:t1A],< 0.0001
5,GGAGACCUAUCUAUACAACGUAGUACCUCA,0.00772 ± 0.0031
6,GGAGACCUAUGUAUACAACCUACAACCUGA,0.0031 ± 0.0024
7,GGAGACCUAUCUAUACAUCGUACUACCUCA,0.014 ± 0.0026
8,GGAGACCUAUGAAUACCAACCUACUACCUCA,0.00269 ± 0.0026
9,GGAGUGGAUACUAUAGAUCCUACUACCUCA,0.251 ± 0.015
10,GGAGACCUAUGUAUACAACCUCACUACCUCA,0.00401 ± 0.0027
11,GGAGACCUAUGUAUACAAGCUUCUACCUCA,0.0107 ± 0.0027
12,GGAGACCUAUCUAUACAACCUACUUCGUCA,0.0271 ± 0.0057
13,GGAGACCUAUGUAUACAACCUACUACCUGCA,0.0635 ± 0.011
14,GGAGACCUAUGAAUACAACCUACUACAUCA,0.00323 ± 0.0026
15,GGAGACCUAACUAUACAACCUAACUACCUCA,0.00748 ± 0.0037
16,GGAGAGGAUACUAUUCUACCUACUACCUCA,0.179 ± 0.013
17,GGAGACCUAUGAUUACAACCUACUACCCUCA,0.00361 ± 0.0029
18,GGAGACGAUACUAUAGAACCUACUUCCUCA,0.0055 ± 0.0044
19,GGAGACCUUACUAUACAACCUACUUCCACA,0.0518 ± 0.013
